Each structure is given as a SMILES string. Inconclusive results are not listed. A call without a number means that no potency is given here. Activity calls are given as the source filed them. Calls come from the whole dose curve; as a rule, active = well fitted activation curve with a large enough effect in the repeat runs; inconclusive = weak or mixed curves; inactive = flat fitted curve, though single readings scatter.

The nature of the experiment: A CellTox Green Cytotoxicity Assay to monitor cytotoxicity in HEK293 cells - 32 hour (AID 1224881). Note: nearly all actives have a fitted effect of over 40% in size. The conditions noted are these: CellTox Green fluorescence; series mostly up to 76.8 µM. The text has this:
National Center for Advancing Translational Sciences [NCATS]
NIH Chemical Genomics Center [NCGC]
U.S. Environmental Protection Agency [EPA]
National Institutes of Environmental Health Sciences [NIEHS]
National Toxicology Program [NTP]
Cell-based models are critical for drug discovery. Determining the natural cytotoxic effects resulting from test compounds is an essential research activity. A CellTox Green Cytotoxicity Assay to monitor cytotoxicity in real time of continues cell culture during 40 hours of the compound treatment was used to screen Tox21 10K library compounds in Hek293 cells. CellTox Green Cytotoxicity Assay is a nonlytic, homogeneous, biofluorescent method to measure cytotoxicity in cell culture after experimental manipulation. The assay system uses a proprietary asymmetric cyanine dye that is excluded from viable cells but preferentially stains the dead cell's DNA. […] Viable cells produce no appreciable increases in fluorescence. Therefore, the fluorescence signal produced by the binding interaction with dead cell DNA is proportional to cytotoxicity.
The mixture of Hek293 cell suspension and reagents were dispensed at 600cells/6 ul/well in 1536-well tissue culture treated black solid bottom plates using a Multidrop dispenser. After the assay plates were incubated at a 37 C/5% CO2 incubator for 5 hours, 23 nL of compounds dissolved in DMSO, positive and negative controls was transferred to the assay plate by a pintool work station. The plates were incubated at 37 C for 40 hours. The fluorescence intensity were measured at 0h, 8h, 16h, 24h, 32h and 40h time points using ViewLux plate reader during compound treatment.
Consider `O=C1c2ccccc2CCc2ccccc21`, for which the Potency result is “inactive”.

As for `O=C(O)/C=C/C(=O)O`, the Potency entry is “inactive”.

Regarding `OCc1ccccc1`, the Potency entry is “inactive”. With `C=C(C)C(=O)OCC(C)C`, the Potency entry is “inactive”.

With `CN(C)c1ccc(O)c2c1C[C@H]1C[C@H]3[C@H](N(C)C)C(=O)C(C(N)=O)=C(O)[C@@]3(O)C(=O)C1=C2O`, the Potency entry was “inactive”. Consider `CCO[Si](CCCN)(OCC)OCC`, for which the Potency result was “inactive”.

Take `Cc1ccc2ncccc2c1`: the Potency entry is “inactive”.

In the case of `CCc1ccccc1CC`, the Potency result was “inactive”.

With `CC1(C)CC(N)CC(C)(CN)C1` (stereo not given), the Potency result was “inactive”. The same measure for `C=CCc1ccc(OC)c(OC)c1`: “inactive”; for `CN1C(=O)CC[C@H]1c1cccnc1`: “inactive”.

On to `CN/C(=C\[N+](=O)[O-])NCCSCc1csc(CN(C)C)n1`, for which the Potency result is “inactive”. The result for `OC1C(O)C(O)C(O)C(O)C1O` (stereo not given) reads “inactive”; that for `O=C(OCC1CCC2OC2C1)C1CCC2OC2C1` (stereo not given), “inactive”; that for `CCCCC(C=O)CC` (stereo not given), “inactive”. The result for `O=C1CCCC1` reads “inactive”; that for `Cc1ccc(S(=O)(=O)N=C=O)cc1`, “inactive”. For the compound `O=C(O)c1cc2ccccc2cc1O`, the Potency result is “inactive”.

Consider `CC(C)CCCCCCCOC(=O)CCCCC(=O)OCCCCCCCC(C)C`, for which the Potency entry was “inactive”. For the compound `CC(C)(Oc1ccc(CCNC(=O)c2ccc(Cl)cc2)cc1)C(=O)O`, the Potency result was “inactive”.

As to `COCCOC(=O)c1ccccc1C(=O)OCCOC`, the Potency entry is “inactive”. In the case of `O=S(=O)(O)c1ccc(N=Nc2c(O)ccc3cc(S(=O)(=O)O)ccc23)cc1`, the Potency entry is “inactive”. In the case of `CN(C)c1ccc(Cc2ccc(N(C)C)cc2)cc1`, the Potency result is “inactive”. Turning to `NC(=S)NNC(N)=S`, the Potency entry was “inactive”. The result for `C=C(C)[C@H]1CC=C(C)C(=O)C1` reads “inactive”. The same measure for `CC(=O)OCCOC(C)=O`: “inactive”; for `CCCCCCCO`: “inactive”. With `C=CC(=O)OCCC(=O)O`, the Potency entry was “inactive”. The same measure for `CCOC(=O)n1ccn(C)c1=S`: “inactive”; for `COc1ccc(C)cc1N`: “inactive”.

As for `CNC(=S)N(C)C`, the Potency entry is “inactive”.

With `CC(C)OP(=O)(CP(=O)(OC(C)C)OC(C)C)OC(C)C`, the Potency entry was “inactive”. Consider `CC(CCl)OP(=O)(OC(C)CCl)OC(C)CCl` (stereo not given), for which the Potency entry was “inactive”. The same measure for `CCCOC(=O)c1ccccc1`: “inactive”. Turning to `Clc1ccccn1`, the Potency result was “inactive”. For `CN(C)CCOC(=O)COc1ccc(Cl)cc1`, the Potency entry is “inactive”. The same measure for `O=C(O)c1ccc(S(=O)(=O)N(Cl)Cl)cc1`: “inactive”. The same measure for `CC(CCO)CC(C)(C)C` (stereo not given): “inactive”. The result for `CCCCCCO` reads “inactive”; that for `C[Si]1(C)O[Si](C)(C)O[Si](C)(C)O[Si](C)(C)O1`, “inactive”.

These data come from PubChem BioAssay (Tox21).
